HADH2 inhib = blocks human hydroxyacyl-CoA dehydrogenase type II | Q99714 | recombinant HADH2, NADH fluorescence, beta-hydroxybutyryl-CoA | Potency, µM (titrated, usually from 57.1 µM), inactives show at the top dose activity change, negative = inhibition, actives largely listed as inhibitors | hit rate 3.4% among 73,000; note: potency is the fitted concentration of half-maximal effect; % is set by controls: 0 for no effect and ±100 for the full control effect; nearly all actives have a fitted effect of over 60% in size
Target sequence (Q99714 whole entry, looked up, one chain of several): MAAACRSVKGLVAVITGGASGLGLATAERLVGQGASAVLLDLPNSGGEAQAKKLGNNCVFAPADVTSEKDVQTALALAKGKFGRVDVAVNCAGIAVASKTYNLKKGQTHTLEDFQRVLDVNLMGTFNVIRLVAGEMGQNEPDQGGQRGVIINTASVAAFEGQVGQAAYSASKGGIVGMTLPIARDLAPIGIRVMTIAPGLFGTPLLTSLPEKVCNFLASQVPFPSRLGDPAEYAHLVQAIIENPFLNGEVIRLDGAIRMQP
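Read-out: 360 nm excitation, 450 nm emission, kinetic over 4 min. Conditions: His-tagged human HADH2 20 nM, pH 9.0 Tris with Tween-20, 1 mM NAD+, 90 uM beta-hydroxybutyryl-CoA.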
AID923 = qHTS Assay for Allosteric/Competitive Inhibitors of Caspase-1: Spectroscopic Profiling in AFC Spectral Region; compound fluorescence, AFC spectral region (405/520 nm); Potency, µM (highest dose often 57.5 µM), without a hit: at the top dose fluorescence increase, usual class: activators; hit rate 1.1% among 75,000; AID 923, 2007; note: potency is the fitted concentration of half-maximal effect; 0% is about no effect
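Titrations up to 57 uM read every 20 sec for 3 min (405/520 nm) with 50 nM caspase 1 and 5 uM Ac-WEHD-AFC, pH 7.5 HEPES buffer. Fluorescence-vs-time intercept gave baseline, scaled against on-plate AFC standard.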
4MU fluor = 4-MU region autofluorescence. AID 589. hit rate 11% among 59,000. compound autofluorescence, 340/450 nm, 4-MU equivalents; active compounds read high. max dye-equivalent concentration, M; in the data active = max dye-equivalent concentration above about 10 nM; inconclusive = mostly about 1.1 nM to 9.6 nM
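Compounds in 100 mM Tris, pH 8.0, incubated 15 min at room temperature, then fluorescence read at 340 nm excitation/450 nm emission. Signal converted to 4-MU dye-equivalent concentration using an on-plate six-point 4-MU standard curve.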
A350 autofl = compounds fluorescent in Alexa 350 spectral region; hit rate 11% among 59,000; max dye-equivalent concentration, M; Compound autofluorescence, 340/450 nm, Alexa 350 dye-equivalents; active compounds read high; in the data active = max dye-equivalent concentration above about 10 nM; inconclusive = mostly about 1.1 nM to 9.6 nM
CRE-bla Fsk = CRE-bla signaling modulation under forskolin stimulation. CHO CRE-bla reporter (cAMP response element driving beta-lactamase), forskolin EC10, beta-lactamase ratio. Potency, µM (series often up to 38.2 µM), inactives show at the top dose activity change, negative = inhibition, actives largely listed as activators. hit rate 2.5% among 71,000; active = well fitted activation curve with a large enough effect in the signal ratio, with a control signal flat, not every such curve was filed as active; inconclusive = small, poorly fitted or top-dose-only effect, or effect the other way, or a change in a side signal; the % refers to the signal ratio; note: potency is the fitted concentration of half-maximal effect; % of control where 0% means no effect
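CRE-bla CHO cells stimulated with EC10 NKH 477 (water-soluble forskolin) and compound titrations, 3 h at 37C; beta-lactamase read with CCF4 after 2 h at room temperature. Activity from 460/530 nm emission ratio, AC50 values for positive or negative modulation.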
HSD17B inhib = blocks hydroxysteroid 17-beta dehydrogenase activity; Potency, µM (titrated, usually from 57.1 µM), for the others: at the top dose activity change, negative = inhibition, usual class: inhibitors; recombinant HSD17B10, NADH fluorescence kinetic; Q99714; hit rate 7.6% among 75,000;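 note: the protocol describes HADH2 (HSD17B10) and not the HSD17B4 of the title; potency is the fitted concentration of half-maximal effect; % is set by controls: 0 for no effect and ±100 for the full control effect; nearly all actives have a fitted effect of over 70% in size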
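His-tagged E. coli-expressed HADH2 at 20 nM in 100 mM Tris-HCl pH 9.0 with 0.01 % Tween-20, preincubated 15 min with compound at room temperature. Reaction with 1 mM NAD+ and 90 uM beta-hydroxybutyryl coenzyme A; NADH fluorescence (360/450 nm) read kinetically over 4 min, last minus first point.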
An asterisk follows results filed as active; i = inactive; ? = inconclusive; / = no result shown; ! = a repeat was not active; [ ] = dose if it differs, or a comment. The list is not random: actives were taken first. Their share in the collection is about 14%. Unless noted, calls come from the whole dose curve; as a rule, active = well fitted curve in the direction sought with a large enough effect; inconclusive = small, poorly fitted or top-dose-only effect, or another doubt; inactive = no such curve, though single readings can be large; an effect the other way counts as inactive or inconclusive.

SMILES	HADH2 inhib	AID923	4MU fluor	A350 autofl	CRE-bla Fsk	HSD17B inhib
Cc1cc(C)nc(N2CCN(c3nc(C)cc(C)n3)CC2)n1	4.8%	-0.3%	2.64e-08M*	3.26e-08M*	7.0%	-1.0%
COc1cc2c(C=O)c3c4c(cc(OC)c(OC)c4c2cc1OC)CCN3C	/	16.8%	/	/	/	-9.6%
C[N+]1(C)CC(O)[C@H](C(=O)[O-])C1 (some centres not stated)	/	1.0%	/	/	/	-2.3%
COc1ccccc1Oc1c(C)oc2c(CN3CCN(CCO)CC3)c(O)ccc2c1=O	?	6.5%	1.35e-06M*	1.99e-06M*	-0.6%	31.6µM*
COC(=O)c1ccccc1NC(=O)c1cc(-c2ccc(OC)c(OC)c2)on1	-28.4%	-1.8%	i	?	?	7.6%
CC(=O)N1CCc2cc(S(=O)(=O)NCCC(=O)N3CCN(Cc4ccccc4)CC3)ccc21	-6.3%	1.9%	3.81e-08M*	3.38e-08M*	?	13.6%
COCC(=O)Nc1sc2c(c1C(=O)OC)CCC(C)C2 (configuration not stated)	-0.3%	1.1%	i	i	7.2%	31.6µM*
Cc1ccc(-c2nnc3c4ccccc4c(C)nn23)cc1S(=O)(=O)N1CCN(CCO)CC1	7.4%	2.0%	i	i	3.16µM*	?
Cc1cc(C)n2nc(SCc3cc(=O)n4ccccc4n3)nc2n1	?	-1.2%	?	?	1µM*	-22.4%
CCOc1ccc(S(=O)(=O)N(C)C)cc1-c1nc2c(C(C)(C)C)nn(C)c2c(=O)[nH]1	/	/	6.82e-08M*	1.06e-07M*	/	/
CC1(C)OC2CC3C4CC(F)C5=CC(=O)C=CC5(C)C4C(O)CC3(C)[C@]2(C(=O)CO)O1 (some centres not stated)	/	-2.7%	/	/	/	?
CCOC(=O)C(C)Sc1ccc2nnc(-c3ccc(F)cc3)n2n1 (configuration not stated)	?	-0.2%	?	1.12e-08M*	24.1%	31.6µM*
COC1C=CO[C@@]2(C)Oc3c(C)c(O)c4c(O)c(c(C=NN5CCN(C)CC5)c(O)c4c3C2=O)NC(=O)/C(C)=C\C=CC(C)C(O)[C@@H](C)C(O)C(C)[C@H](OC(C)=O)C1C (some centres not stated)	/	-2.2%	/	/	/	-2.4%
CCCCn1c(SCc2ccc(Cl)cc2)nc2c1c(=O)[nH]c(=O)n2C	?	0.0%	i	i	?	-19.1%
COc1ccccc1NC(=O)CSc1nnc(COc2ccc(Cl)cc2)n1Cc1ccco1	-1.4%	0.6%	i	i	-3.5%	?
Cc1ccc(-c2cc(C(F)F)n3ncc(C(=O)N4CCN5CCCC5C4)c3n2)cc1 (configuration not stated)	8.0%	3.6%	3.71e-08M*	4.21e-08M*	?	25.1µM*
Cc1cc(=O)[nH]c(SCn2nnc3ccccc3c2=O)n1	6.0%	-1.2%	i	i	?	8.9%
CCCn1c(-c2ccc(F)cc2)nc2c(NC(C)CCCN(CC)CC)nc(C)nc21 (configuration not stated)	2.8%	9.0%	/	/	-1.2%	25.1µM*
Cn1c(SCc2nc3ccccc3[nH]2)nnc1-c1cccnc1	-13.7%	6.0%	3.92e-08M*	1.57e-08M*	?	-5.8%
COC(=O)c1sccc1NC(=O)c1c(C)noc1C	?	3.2%	2.4e-07M*	2.63e-07M*	10.4%	20µM*
CN(CC(=O)O)Cc1c(O)c(Cl)cc(Cl)c1Cl	5.5%[11.4 µM]	4.8%[11.5 µM]	i	i	-7.7%[7.6 µM]	5.9%[11.4 µM]
N#C/C(=C(/N)Sc1ccc(N)cc1)c1ccccc1C(F)(F)F	?	-1.9%	/	/	/	-17.5%
O=C(c1cnccn1)N1CCC2(CCCN(c3cccc(-c4ccccc4)c3)C2)CC1	4.0%	1.4%	i	i	?	-6.2%
COC(=O)N1CCC[C@@]2(CCN(C(=O)Nc3ccc(OC)cc3)C2)C1	-2.5%	0.0%	i	i	8.3%	0.5%
CCCNC(=O)C1CCN(c2nc(C)cc(C)n2)CC1	-14.8%	1.7%	i	i	0.5%	31.6µM*
COC(=O)c1[nH]c2cc(OC)ccc2c1NC(=O)c1ccc2c(c1)OCO2	-15.2%	2.0%	/	/	/	65.5%

Assay outcomes as filed in PubChem BioAssay.
